Reference: PubChem BioAssay (NCATS)
Values without a mark were called inactive. Results filed as inconclusive are left out. Activity calls are given as the source filed them. Unless noted, calls come from the whole dose curve; as a rule, active = well fitted curve in either direction with a large enough effect (not every such curve was filed as active); inconclusive = small, poorly fitted or top-dose-only effect, or another doubt; inactive = flat fitted curve, though single readings scatter.

Key:
[1] = biological target: Lysosomal acid glucosylceramidase (Homo sapiens) (UniProt P04062); assay: Glucocerebrosidase-p2 (AID 348; in the data active = potency below about 10 µM; note: potency is the fitted concentration of half-maximal effect); conditions: purified GBA, blue fluorogenic substrate, 40 min
Method in brief: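 Normal human glucocerebrosidase (0.2 nM) with blue fluorogenic substrate (80 uM final) in citrate/phosphate pH 5.9 with 10mM sodium taurocholate, 0.01% tween-20; 40 min RT, NaOH/glycine stop; fluorescence Ex 365/Em 440; AC50 from a titration from 0.6 nM upwards.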

[2] = AP1 Signaling Pathway (AID 357); conditions: ME-180 AP-1-bla reporter, EGF-induced, beta-lactamase ratio, 5 h; at 7.69 µM (top of the series) unless noted;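 note: ME-180 reporter cells stimulated with EGF at its EC50 level; % is set by controls: 0 for no effect and ±100 for the full control effect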
Method in brief: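 Cells are seeded overnight, exposed to compound titrations and an EC50 level of EGF for 5 hours at 37 °C, then loaded with CCF4 dye for 2.5 hours. Beta-lactamase activity under the AP-1 element is read as a blue/green ratio.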

[3] = biological target: Cytochrome P450 1A2 (Homo sapiens) (UniProt P05177); assay: p450-cyp1a2 (AID 410; calls by dose curve; note: potency is the fitted concentration of half-maximal effect;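 for activity change, negative = inhibition: -100% = full effect of reference inhibitor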)
Method in brief: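 O-Demethylation of luciferin 6' methyl ether by human CYP1A2 is monitored as luciferase luminescence. Substrate sits at Km (100uM); enzyme is 20nM. Values are scaled to 57 uM furafylline as maximal inhibition.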

[4] = NFAT Signaling Pathway (AID 444); conditions: Jurkat NFAT-bla M1, carbachol, beta-lactamase ratio, 5 h; at 7.69 µM (top of the series) unless noted;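 note: carbachol stimulus at about its EC50 of 1 µM final; % is set by controls: 0 for no effect and ±100 for the full control effect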
Method in brief: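 Read-out: CCF4 FRET ratio (460 nm/530 nm) after 1 h RT dye loading, used for %activity and AC50 from titration series. Cells: Jurkat NFAT-β-lactamase/M1 line, treated with compound plus 1 uM carbachol for 5 h, 37 °C.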

[5] = Stat Signaling Pathway (AID 446); conditions: ME-180 SIE beta-lactamase reporter, IL-6 stimulated, 5 h; at 7.69 µM (top of the series) unless noted;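 note: ME-180 cervical cancer cells given 40 pM IL-6 alongside compound; SIE-controlled beta-lactamase reporter measured as 460/530 nm FRET emission ratio; % is set by controls: 0 for no effect and ±100 for the full control effect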
Method in brief: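 Emission at 460 and 530 nm (excitation 405 nm) reports SIE-controlled beta-lactamase in ME-180 cells. Cells received compound with 40 pM IL-6 for 5 hrs at 37 C; data scaled between 300 pM IL-6 and 125 nM JAK-inhibitor controls.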

[6] = biological target: Glucocorticoid receptor (Homo sapiens) (UniProt P04150); assay: GR-EFC Redistribution (AID 451; calls by dose curve; note: potency is the fitted concentration of half-maximal effect); conditions: CHO-K1 GR-EFC translocation, beta-gal luminescence, 2 h
Method in brief: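 Translocation of GR-ED fusion to nuclear EA restores b-gal, read by luminescence after 1 h room-temperature detection. Engineered CHO-K1 biosensor cells, 1,000/well, exposed 2 h at 37 C to titrations up to 46 uM final.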

[7] = biological target: 3',5'-cyclic-AMP phosphodiesterase 4B (Homo sapiens) (UniProt Q07343); assay: qHTS Assay for Inhibitors of PDE-IV (AID 607; active = well fitted activation curve with a large enough effect in the main read-out, with a control signal flat, not every such curve was filed as active; note: % of control where 0% means no effect)
Method in brief: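 The readout is membrane depolarisation from a cAMP-sensing CNG channel, detected with a potential dye at ex 535/em 590. Cells were HEK293-derived (endogenous PDE-IV) at 1000 cells/well, titrated up to 22.9 uM final.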

[8] = biological target: Cytochrome P450 3A4 (Homo sapiens) (UniProt P08684); assay: qHTS Assay for Activators of Cytochrome P450 3A4 (AID 885; active = well fitted curve in the direction sought with a large enough effect; an effect the other way counts as inactive or inconclusive; note: nearly all actives have a fitted effect of over 65% in size)
Method in brief: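 Activators are scored by enhanced luminescence from CYP3A4 conversion of luciferin-PPXE (25uM, equal to KM) to luciferin, after 60 min at RT with an NADPH-regenerating system.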

[9] = biological target: Mitogen-activated protein kinase 10 (Mus musculus) (UniProt Q61831); assay: JNK3 AlphaScreen Assay (AID 530);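 note: kinase came from lysate of stimulated human HepG2 cells; signal reports phosphorylation of biotinylated GST-cJun 1-79 at Ser73 with 10 µM ATP; % is set by controls: 0 for no effect and ±100 for the full control effect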
Method in brief: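 qHTS titrations with 15 min compound pre-incubation before adding ATP (10 uM final). Read-out: AlphaScreen of Ser73-phosphorylated biotin-GST-cJun using HepG2 lysate JNK3 activated by IL-1β and TNFα.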

[10] = biological target: Cytochrome P450 3A4 (Homo sapiens) (UniProt P08684); assay: qHTS Assay for Inhibitors and Substrates of Cytochrome P450 3A4 (AID 884; active = well fitted curve in the direction sought with a large enough effect; an effect the other way counts as inactive or inconclusive; note: potency is the fitted concentration of half-maximal effect; nearly all actives have a fitted effect of over 50% in size)
Method in brief: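 Luminescent readout of luciferin produced by CYP3A4 (20 nM) dealkylation of Luciferin-PPXE, 25 uM (its KM). NADPH-driven reaction ran 60 min at RT after 10 min compound preincubation; data scaled to 57 uM ketoconazole as 100% inhibition.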

[11] = biological target: Glucocorticoid receptor (Homo sapiens) (UniProt P04150); assay: GR-GFP Redistribution (AID 450;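 active = compounds whose dose series gives a full or clear partial fitted curve of increased nuclear translocation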; note: potency is the fitted concentration of half-maximal effect); conditions: U2OS GR-GFP nuclear translocation, laser cytometry, 2 h
[12] = biological target: Dual specificity protein kinase CLK4 (Homo sapiens) (UniProt Q9HAZ1); assay: qHTS Assay for Inhibitors of CDC-like Kinase 4 (ADP-FP Assay) (AID 1795; active = well fitted curve in the direction sought with a large enough effect; an effect the other way counts as inactive or inconclusive; note: nearly all actives have a fitted effect of over 60% in size; note: potency is the fitted concentration of half-maximal effect)
Method in brief: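 Clk4 6.25 nM; RS peptide 100 uM; ATP 1 uM; 25 mM Tris pH 7.5, 10 mM MgCl2; 1 h reaction. ADP detected via antibody/orange tracer FP displacement; TG003 positive control.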

[13] = biological target: Ubiquitin carboxyl-terminal hydrolase 1 (Homo sapiens) (UniProt O94782); assay: Inhibitors of USP1/UAF1: Pilot qHTS (AID 504865; active = well fitted curve in the direction sought with a large enough effect; an effect the other way counts as inactive or inconclusive;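 note: rhodamine fluorescence freed from ubiquitin-rhodamine substrate followed over time; top concentration of the series differs between compounds; % is set by controls: 0 for no effect and ±100 for the full control effect; nearly all actives have a fitted effect of over 35% in size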)
Method in brief: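 In 50mM HEPES pH 7.8 containing 0.5mM EDTA, 1mM TCEP, 0.1 mg/ml BSA and 0.01% Tween-20, 1nM USP1/UAF1 is exposed to compound for 15 min, then Ub-Rho (150nM final) is added and fluorescence is read over time.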

[14] = biological target: Dual specificity protein kinase CLK4 (Homo sapiens) (UniProt Q9HAZ1); assay: qHTS Assay for Inhibitors of CDC-like Kinase 4 (Kinase-Glo Assay) (AID 1770; active = well fitted curve in the direction sought with a large enough effect; an effect the other way counts as inactive or inconclusive; note: nearly all actives have a fitted effect of over 65% in size; note: potency is the fitted concentration of half-maximal effect)
Method in brief: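 Substrate mix (RS peptide 100 uM, ATP 1 uM) dispensed, compound pinned in, then Clk4 added to 25 nM final. Incubated 4.5 h at RT; Kinase-Glo reagent added, luminescence read after 5 min.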

[15] = biological target: Dual specificity protein kinase CLK4 (Homo sapiens) (UniProt Q9HAZ1); assay: qHTS Assay for Inhibitors of CDC-like Kinase 4 (ADP-Glo Assay) (AID 1771; active = well fitted curve in the direction sought with a large enough effect; an effect the other way counts as inactive or inconclusive; note: nearly all actives have a fitted effect of over 70% in size; note: potency is the fitted concentration of half-maximal effect)
Method in brief: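 Compounds are pin-transferred onto substrate mix (100 uM RS peptide, 1 uM ATP), then 25 nM Clk4 is added. After 1 hr at room temperature, ADP-Glo reagent runs 45 min, detection reagent 30 min, then luminescence is read.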

[16] = biological target: Cytochrome P450 2C9 (Homo sapiens) (UniProt P11712); assay: qHTS Assay for Inhibitors and Substrates of Cytochrome P450 2C9 (AID 883; active = well fitted curve in the direction sought with a large enough effect; an effect the other way counts as inactive or inconclusive; note: % is set by controls: 0 for no effect and ±100 for the full control effect; nearly all actives have a fitted effect of over 60% in size)
Method in brief: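 Luminescent read-out of deoxyluciferin hydroxylation, normalized to 57uM sulphaphenazole (AC100). Reaction: 10nM enzyme, 100uM Luciferin-H (equal to KM), 25mM KPO4, 10 min compound preincubation, then 60 min with NADPH regeneration, both at 37C.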

[17] = qHTS Assay for Identification of Small Molecule Agonists for Hypoxia Response Element Signaling Pathway (AID 914; active = well fitted activation curve with a large enough effect in the signal ratio, with a control signal flat, not every such curve was filed as active; the % refers to the signal ratio; note: potency is the fitted concentration of half-maximal effect); conditions: ME-180 (cervical carcinoma) HRE-bla reporter, beta-lactamase ratio, CoCl2, 17 h; activation: hits give high values
Method in brief: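 Reporter activity (beta-lactamase, CCF4 460nm/530nm ratio) in HRE-bla ME-180 cells is recorded after 17 h compound exposure with EC50 CoCl2 at 37 degrees Celsius. AC50 values come from titration data.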

Chain of Ubiquitin carboxyl-terminal hydrolase 1 (Homo sapiens) (O94782 whole entry, looked up): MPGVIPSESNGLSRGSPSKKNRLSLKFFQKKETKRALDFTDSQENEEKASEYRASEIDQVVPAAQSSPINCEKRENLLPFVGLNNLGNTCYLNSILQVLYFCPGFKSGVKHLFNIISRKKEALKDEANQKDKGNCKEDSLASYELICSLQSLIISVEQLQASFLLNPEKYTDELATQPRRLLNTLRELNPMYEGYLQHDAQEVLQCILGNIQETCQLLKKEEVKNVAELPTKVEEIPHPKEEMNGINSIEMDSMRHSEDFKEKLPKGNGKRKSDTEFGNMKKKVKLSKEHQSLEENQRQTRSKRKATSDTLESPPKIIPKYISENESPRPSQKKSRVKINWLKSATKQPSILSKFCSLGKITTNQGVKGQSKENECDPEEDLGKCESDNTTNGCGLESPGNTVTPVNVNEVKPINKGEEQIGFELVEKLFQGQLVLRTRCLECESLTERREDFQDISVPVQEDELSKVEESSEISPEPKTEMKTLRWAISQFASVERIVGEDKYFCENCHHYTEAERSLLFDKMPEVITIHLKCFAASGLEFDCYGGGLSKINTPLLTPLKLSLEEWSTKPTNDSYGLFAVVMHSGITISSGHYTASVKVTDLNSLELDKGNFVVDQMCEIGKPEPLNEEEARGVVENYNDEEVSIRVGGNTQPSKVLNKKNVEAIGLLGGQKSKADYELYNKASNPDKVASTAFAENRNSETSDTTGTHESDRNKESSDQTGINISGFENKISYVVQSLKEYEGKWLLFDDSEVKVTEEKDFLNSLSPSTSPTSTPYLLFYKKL
Chain of Lysosomal acid glucosylceramidase (Homo sapiens) (P04062 whole entry, looked up): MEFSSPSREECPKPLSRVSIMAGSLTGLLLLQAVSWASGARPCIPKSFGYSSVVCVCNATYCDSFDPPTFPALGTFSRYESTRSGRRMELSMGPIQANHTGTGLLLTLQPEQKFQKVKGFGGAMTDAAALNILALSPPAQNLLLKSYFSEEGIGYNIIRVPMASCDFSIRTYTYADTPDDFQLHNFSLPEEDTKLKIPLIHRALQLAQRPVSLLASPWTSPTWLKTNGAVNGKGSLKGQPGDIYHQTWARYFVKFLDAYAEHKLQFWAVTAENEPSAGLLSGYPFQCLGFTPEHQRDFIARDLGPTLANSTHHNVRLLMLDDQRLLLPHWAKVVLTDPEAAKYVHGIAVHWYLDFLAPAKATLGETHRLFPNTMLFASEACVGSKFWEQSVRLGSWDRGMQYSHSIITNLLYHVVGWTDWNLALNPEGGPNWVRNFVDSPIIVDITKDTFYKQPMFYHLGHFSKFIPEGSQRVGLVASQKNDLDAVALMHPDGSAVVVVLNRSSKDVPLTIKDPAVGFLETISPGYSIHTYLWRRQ
Chain of Cytochrome P450 1A2 (Homo sapiens) (P05177 whole entry, looked up): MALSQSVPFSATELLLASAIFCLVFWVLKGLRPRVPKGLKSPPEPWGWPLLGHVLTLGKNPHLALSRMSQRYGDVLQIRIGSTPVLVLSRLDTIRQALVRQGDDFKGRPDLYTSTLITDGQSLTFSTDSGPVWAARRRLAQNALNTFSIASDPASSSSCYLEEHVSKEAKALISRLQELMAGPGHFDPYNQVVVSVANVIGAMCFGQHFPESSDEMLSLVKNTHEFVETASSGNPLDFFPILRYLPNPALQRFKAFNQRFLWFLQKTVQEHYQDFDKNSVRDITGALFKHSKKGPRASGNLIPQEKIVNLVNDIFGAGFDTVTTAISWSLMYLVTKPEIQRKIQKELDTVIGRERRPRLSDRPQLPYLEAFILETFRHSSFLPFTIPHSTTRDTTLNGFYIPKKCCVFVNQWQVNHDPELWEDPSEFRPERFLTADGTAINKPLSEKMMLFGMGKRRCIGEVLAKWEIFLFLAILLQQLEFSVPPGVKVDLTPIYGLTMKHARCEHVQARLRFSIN
Chain of Cytochrome P450 3A4 (Homo sapiens) (P08684 whole entry, looked up): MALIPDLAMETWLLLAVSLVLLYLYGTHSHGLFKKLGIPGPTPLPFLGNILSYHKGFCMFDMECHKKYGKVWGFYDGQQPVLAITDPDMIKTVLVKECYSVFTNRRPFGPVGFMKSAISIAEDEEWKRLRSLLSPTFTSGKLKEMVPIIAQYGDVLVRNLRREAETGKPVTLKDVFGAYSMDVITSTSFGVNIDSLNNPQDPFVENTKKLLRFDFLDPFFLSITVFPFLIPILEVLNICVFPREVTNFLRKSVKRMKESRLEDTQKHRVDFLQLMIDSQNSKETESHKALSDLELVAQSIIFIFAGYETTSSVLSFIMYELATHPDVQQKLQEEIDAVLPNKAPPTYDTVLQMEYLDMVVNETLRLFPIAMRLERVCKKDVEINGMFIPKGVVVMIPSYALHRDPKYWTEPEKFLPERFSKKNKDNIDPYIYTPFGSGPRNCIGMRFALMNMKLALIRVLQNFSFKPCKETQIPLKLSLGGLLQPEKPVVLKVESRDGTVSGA
Chain of Glucocorticoid receptor (Homo sapiens) (P04150 whole entry, looked up, the tested form may be a part): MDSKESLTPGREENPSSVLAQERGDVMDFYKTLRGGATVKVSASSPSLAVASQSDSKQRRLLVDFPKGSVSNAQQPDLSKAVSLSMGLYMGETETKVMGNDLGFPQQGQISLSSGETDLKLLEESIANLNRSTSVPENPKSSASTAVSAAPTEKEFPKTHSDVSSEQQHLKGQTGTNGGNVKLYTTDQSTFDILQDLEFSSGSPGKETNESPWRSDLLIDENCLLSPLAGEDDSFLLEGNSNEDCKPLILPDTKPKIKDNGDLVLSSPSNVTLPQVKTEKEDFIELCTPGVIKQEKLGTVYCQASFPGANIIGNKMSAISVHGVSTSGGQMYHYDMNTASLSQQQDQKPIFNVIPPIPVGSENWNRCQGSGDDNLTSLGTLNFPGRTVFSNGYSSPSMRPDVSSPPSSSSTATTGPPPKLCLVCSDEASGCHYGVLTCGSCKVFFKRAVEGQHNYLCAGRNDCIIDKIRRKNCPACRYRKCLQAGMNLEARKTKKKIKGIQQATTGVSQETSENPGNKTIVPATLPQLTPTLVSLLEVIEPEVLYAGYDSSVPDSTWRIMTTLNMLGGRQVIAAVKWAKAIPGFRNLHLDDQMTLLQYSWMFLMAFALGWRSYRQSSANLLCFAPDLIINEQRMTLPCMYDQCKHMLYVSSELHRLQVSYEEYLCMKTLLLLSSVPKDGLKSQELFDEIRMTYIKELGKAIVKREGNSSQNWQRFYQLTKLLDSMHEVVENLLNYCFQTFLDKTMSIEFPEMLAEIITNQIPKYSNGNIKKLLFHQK
Chain of Dual specificity protein kinase CLK4 (Homo sapiens) (Q9HAZ1 whole entry, looked up): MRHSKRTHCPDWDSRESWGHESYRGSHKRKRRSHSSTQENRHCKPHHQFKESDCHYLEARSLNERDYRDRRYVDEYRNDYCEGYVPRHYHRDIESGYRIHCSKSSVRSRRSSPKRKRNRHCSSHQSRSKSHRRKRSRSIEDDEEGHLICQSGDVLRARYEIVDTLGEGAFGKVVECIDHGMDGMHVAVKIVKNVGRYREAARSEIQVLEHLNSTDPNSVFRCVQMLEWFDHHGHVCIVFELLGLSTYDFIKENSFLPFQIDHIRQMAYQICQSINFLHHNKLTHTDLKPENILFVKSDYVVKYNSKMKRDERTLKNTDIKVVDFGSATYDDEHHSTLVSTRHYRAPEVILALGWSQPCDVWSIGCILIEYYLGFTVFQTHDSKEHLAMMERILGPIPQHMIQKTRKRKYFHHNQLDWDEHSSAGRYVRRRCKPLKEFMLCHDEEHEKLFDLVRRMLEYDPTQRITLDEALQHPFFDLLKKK
Chain of 3',5'-cyclic-AMP phosphodiesterase 4B (Homo sapiens) (Q07343 whole entry, looked up): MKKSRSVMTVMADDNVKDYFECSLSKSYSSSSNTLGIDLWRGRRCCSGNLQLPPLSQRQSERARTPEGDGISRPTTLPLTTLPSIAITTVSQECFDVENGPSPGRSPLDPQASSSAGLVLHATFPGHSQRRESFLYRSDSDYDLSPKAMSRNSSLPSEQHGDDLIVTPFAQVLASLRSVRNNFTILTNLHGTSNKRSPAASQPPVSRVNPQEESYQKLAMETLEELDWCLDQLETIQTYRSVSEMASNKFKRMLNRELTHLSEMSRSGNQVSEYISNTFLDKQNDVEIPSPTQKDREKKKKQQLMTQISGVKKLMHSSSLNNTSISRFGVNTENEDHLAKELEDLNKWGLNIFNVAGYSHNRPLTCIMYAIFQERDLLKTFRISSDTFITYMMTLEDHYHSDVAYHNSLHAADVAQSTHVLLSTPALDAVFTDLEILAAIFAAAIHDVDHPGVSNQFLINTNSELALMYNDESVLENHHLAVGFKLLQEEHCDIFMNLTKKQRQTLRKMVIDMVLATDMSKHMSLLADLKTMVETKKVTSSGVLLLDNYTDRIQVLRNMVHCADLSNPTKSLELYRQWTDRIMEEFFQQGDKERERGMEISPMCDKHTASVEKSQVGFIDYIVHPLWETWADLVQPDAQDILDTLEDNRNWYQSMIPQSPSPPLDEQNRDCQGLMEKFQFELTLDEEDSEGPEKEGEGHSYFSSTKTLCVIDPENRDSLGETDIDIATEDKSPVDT
Chain of Cytochrome P450 2C9 (Homo sapiens) (P11712 whole entry, looked up): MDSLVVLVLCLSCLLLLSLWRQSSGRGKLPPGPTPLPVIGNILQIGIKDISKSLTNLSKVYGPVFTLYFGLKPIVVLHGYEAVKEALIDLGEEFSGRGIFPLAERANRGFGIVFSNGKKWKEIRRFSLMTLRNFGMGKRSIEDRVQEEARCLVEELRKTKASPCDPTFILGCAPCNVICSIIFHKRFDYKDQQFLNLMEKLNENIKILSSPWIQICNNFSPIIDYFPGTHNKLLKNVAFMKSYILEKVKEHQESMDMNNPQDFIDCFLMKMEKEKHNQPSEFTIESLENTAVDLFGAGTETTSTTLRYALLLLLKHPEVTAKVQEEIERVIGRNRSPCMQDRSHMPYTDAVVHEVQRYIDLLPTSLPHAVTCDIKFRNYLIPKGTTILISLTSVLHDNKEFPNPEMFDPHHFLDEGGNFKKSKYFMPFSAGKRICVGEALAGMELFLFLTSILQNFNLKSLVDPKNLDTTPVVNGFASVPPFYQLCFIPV

SMILES | Potency [1] [µM] | activity change, negative = inhibition [2] [%] | Potency [3] | activity change, negative = inhibition [4] [%] | activity, negative = inhibition [5] [%] | Potency [6] [µM] | Potency [7] | Potency [8] | Potency [9] | Potency [10] | Potency [11] [µM] | Potency [12] | Potency [13] | Potency [14] | Potency [15] | Potency [16] | Potency [17]
COc1ccc(NC(=O)N2CCCC3(CCN(C(=O)c4ccc(OC)cc4)CC3)C2)cc1 | > 11.4 | -11.4 | inactive | 0.394 | -3.96 | > 46 | inactive | inactive |  |  |  |  |  |  |  |  | 
O=C(c1cccc(F)c1)N1CCC[C@@]2(CCN(Cc3ccncc3)C2)C1 | > 11.4 | -12 |  | -14.7 | -0.901 | > 46 | inactive | inactive | inactive | 3.16 µM (active) |  |  |  |  |  |  | 
CN(C)C(=O)c1ccc(-c2ccc3ncnc(N4CCNCC4)c3c2)cc1 | > 11.4 | -26.4 | inactive | 4.61 | -3.14 | > 46 | inactive |  | inactive |  | > 46 | inactive | inactive |  |  |  | 
COc1ccc(CNc2ncnc3ccc(-c4ccc5c(c4)OCO5)cc23)c(OC)c1 |  | -16.9 |  |  | -5.8 | > 46 |  |  | inactive |  | > 46 | 0.398 µM (active) | inactive | 1.41 µM (active) | 1.41 µM (active) |  | 
Cc1cnc(CNc2ccnc(-c3ccoc3)n2)cn1 | > 11.4 | 16.3 | 12.6 µM (active) | -4.07 | 7.07 | > 46 | inactive | inactive | inactive |  | > 46 | inactive | inactive | inactive | inactive |  | 
Cn1c(=O)c(-c2ccc(F)cc2)nc2cncnc21 | > 11.4 | -16.1 | 0.158 µM (active) | -1.33 | -0.562 | > 46 | inactive | inactive | inactive |  | > 9.22 |  |  |  |  |  | 
CCNc1ncc2nc(-c3ccc(OC)cc3)c(=O)n(Cc3ccc(F)cc3)c2n1 | > 11.4 |  | inactive |  |  | > 46 |  |  | inactive |  | > 9.22 | inactive | inactive | inactive | inactive | inactive | 1.26 µM (active)
